# Experimental data: ChEMBL document CHEMBL3433997, “St. Jude Leishmania screening dataset” (2016)
# Assays:
# Assay type in all cases: functional
# [1] = molecular target: Solute carrier family 2, facilitated glucose transporter member 1 (Homo sapiens) (UniProt P11166); assay: ST_JUDE_LEISH: Cytotoxicity at 2uM final concentration against transgenic Leishmania Mexicana promastigotes LmGLUT1 that are glucose transport deficient and complemented with the human glucose transporter GLUT1. Activity is measured by DNA content using SYBR green in vitro
# [2] = molecular target: Hexose transporter 1 (Plasmodium falciparum) (UniProt O97467); assay: ST_JUDE_LEISH: Cytotoxicity at 2uM final concentration against transgenic Leishmania Mexicana promastigotes LmPfHT that are glucose transport deficient and complemented with the Plasmodium falciparum hexose transporter. Activity is measured by DNA content using SYBR green in vitro
# [3] = molecular target: Glucose transporter (Leishmania mexicana) (UniProt O61059); assay: ST_JUDE_LEISH: Cytotoxicity at 2uM final concentration against transgenic Leishmania Mexicana promastigotes LmGT2 that are glucose transport deficient and complemented with the L. Mexicana glucose transporter 2. Activity is measured by DNA content using SYBR green in vitro
# Solute carrier family 2, facilitated glucose transporter member 1 (Homo sapiens), sequence (P11166 whole entry): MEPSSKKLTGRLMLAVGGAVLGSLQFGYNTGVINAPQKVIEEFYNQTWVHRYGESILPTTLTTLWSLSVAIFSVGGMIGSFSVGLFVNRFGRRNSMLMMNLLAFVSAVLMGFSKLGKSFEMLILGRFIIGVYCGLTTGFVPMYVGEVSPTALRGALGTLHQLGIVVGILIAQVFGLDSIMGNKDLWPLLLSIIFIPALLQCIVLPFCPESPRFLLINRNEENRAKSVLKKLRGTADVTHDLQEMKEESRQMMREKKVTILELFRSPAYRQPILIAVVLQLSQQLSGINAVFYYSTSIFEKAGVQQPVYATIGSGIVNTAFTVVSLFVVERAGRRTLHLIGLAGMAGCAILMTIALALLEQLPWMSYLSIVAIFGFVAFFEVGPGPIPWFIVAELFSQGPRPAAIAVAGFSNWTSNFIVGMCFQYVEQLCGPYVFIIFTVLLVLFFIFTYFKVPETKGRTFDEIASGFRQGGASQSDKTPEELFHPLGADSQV
SMILES,inhibition [1],inhibition [2],inhibition [3]
CC[C@H](N/C(=N\c1cccc(Cl)c1Cl)Nc1ccc(C#N)cc1O)c1ccccc1,7.88%,9.4%,6.46%
O=C(NCC1CCN(Cc2cccc(C(F)(F)F)c2)C1)c1cc(-c2cccc(Cl)c2)cs1 (centres undefined),1.83%,1.37%,-3.57%
Clc1ccc(-c2cc(-c3csc(NCCN4CCOCC4)n3)on2)c(Cl)c1,12.4%,9.19%,10.6%
CC(C)Cn1ncc2c3c(N)nc(N)nc3ccc21,4.46%,5.97%,4.36%
O=C(Nc1ccc(-c2cccc(-c3nc4ccccc4[nH]3)c2)cc1)Nc1ccsc1,-0.72%,4.27%,-0.62%
O=C(Nc1ccc(Cl)cc1)Nc1cccc(-c2cc(CNCCc3ccccc3)oc2-c2ccncc2)c1,5.78%,2.56%,3.77%
O=C(Nc1cccc(-c2cccc(-c3nc4cc(F)ccc4[nH]3)c2)c1)c1csnn1,6.12%,4.57%,1.83%
CC(C)CNCc1cccc(-c2cccc(CN(CCN(C)C)C(=O)Nc3ccccc3)c2)c1,2.46%,4.17%,0.55%
COc1ccc2nc3cc(Cl)ccc3c(NCCNCC(O)CO)c2n1 (centres undefined),7.93%,6.76%,5.98%
CCCCCCNC(=O)C1Cc2c([nH]c3ccc(C)cc23)C2(CCN(Cc3ccccc3)CC2)N1 (centres undefined),0.98%,0.07%,1.33%
COc1cc(C2Nc3ccc4ccccc4c3C3=C2C(=O)CC(C)(C)C3)ccc1Oc1ccc([N+](=O)[O-])cc1C#N (centres undefined),4.18%,4.07%,-0.66%
Cc1ccc(O)c(C(=O)c2cnc3c(c2)c(-c2ccc(F)cc2)c(C#N)c(=O)n3C)c1,8.51%,4.73%,1.51%
COc1ccc(Nc2nc(C)cc(NC3CCCC3)n2)cc1,29.2%,26.2%,17.7%
FC(F)(F)c1ccc2[nH]ccc(=NN=Cc3cccnc3)c2c1,1.46%,1.75%,5.22%
CCCCCCN1CCCN(Cc2ccc(C(=O)Nc3ccc(CC)cc3)cc2)CC1,11.4%,10.9%,10.6%
O=C(/C=C/c1ccc(Cl)c(Cl)c1)NC1CCC(CN2CCC(c3nc4cccnc4[nH]3)CC2)CC1 (centres undefined),1.77%,2.5%,-2.89%
CNc1nc(N/N=C/c2cc3c(cc2[N+](=O)[O-])OCO3)nc(Nc2cccc(C(F)(F)F)c2)n1,6.24%,5.94%,2.16%
CCN(CCCN1CCCCC1)c1cc(C)nc(Nc2ccc(OC)cc2)n1,-2.3%,-1.06%,-1.02%
Cc1cccc2nc(-c3ccc(-c4cccc(NC(=O)CCc5c[nH]cn5)c4)s3)[nH]c12,3.85%,2.05%,1.67%
CNC(=O)C1Cc2c([nH]c3c(C)cccc23)C2(N1)C(=O)Nc1ccc(OC(F)(F)F)cc12 (centres undefined),1.24%,1.59%,3.8%
Nc1nccc2ccc(-c3ccc(NC(=O)Nc4cc(C(F)(F)F)ccc4F)cc3)cc12,0.91%,4.94%,-0.4%
CCCCCCn1c(Sc2ccc(C#N)c([N+](=O)[O-])c2)nnc1-c1ccc(OC)cc1,5.67%,5.13%,-3.74%
c1ccc(CN2CCC(NCc3ccccc3-c3cccc(CNC4CCCC4)c3)CC2)cc1,6.21%,2.62%,7.14%
CCOC(=O)c1[nH]c2ccc(F)cc2c1NC(=O)CN1CCN(c2cccc(C(F)(F)F)c2)CC1,0.03%,0.43%,-2.97%
CO/C(=C\C=C\c1cc2cc(Cl)c(Cl)cc2[nH]1)C(=O)NC1CCN(CCCc2ccccc2)CC1,0.89%,1.14%,2.46%
CN1CCN(Cc2cccc(-c3ccc4c(Nc5cc(O)c(Cl)cc5F)ccnc4c3)c2)CC1,2.16%,6.74%,13%
COc1ccc(Nc2ncc3c(-c4cccc(NC(=O)Cc5ccncc5)c4)c[nH]c3n2)cc1OC,-0.87%,-1.41%,-1%

SMILES,inhibition [1],inhibition [2],inhibition [3]
CCC1N=C(N)N=C(N)N1OCc1cccc2ccccc12 (centres undefined),1.74%,0.62%,1.16%
C=CCNc1cc(-c2ccccn2)nc(-c2ccccn2)n1,31.9%,9.08%,6.05%
O=C(Cc1ccccc1)NC(c1ccc(Cl)cc1)c1ccc2cccnc2c1O (centres undefined),6.92%,4.47%,1.97%
Oc1cccc(-c2cnc3ccc(NCc4ccc(F)cc4)nn23)c1,-3.17%,0.63%,-1.63%
Cc1cc(=O)[nH]c(-n2nc(C)cc2NC(=O)CC(c2ccccc2)c2ccccc2)n1,14.8%,23.1%,-1.63%
CC1CCCN(C(=O)c2cc(-c3ccccn3)nc3c(Cl)cccc23)C1 (centres undefined),2.19%,1.26%,1.25%
CC(=NNC(S)=NCCc1ccccn1)c1ccccn1,7.78%,4.39%,6.19%
N#Cc1ccc(S(=O)(=O)N2C(c3cccc([N+](=O)[O-])c3)C(C(=O)c3ccccc3)N(C3CCCCC3)C2c2cccc([N+](=O)[O-])c2)cc1 (centres undefined),7.88%,7.58%,7.58%
COc1ccc(C(=O)CC(=O)c2ccc(OC)cc2OC)c(OC)c1,6.03%,4.03%,4.43%
Cc1cc(=O)c(-c2ccc(OCCSc3ccc(C(F)(F)F)cn3)cc2)c(C)[nH]1,2.89%,5.13%,2.2%
O=C(CCC1CCCC1)N(Cc1ccc(-c2ccc(CNCCc3ccccc3)cc2)cc1)C1CCCNC1 (centres undefined),-0.19%,1.6%,0.14%
c1ccc2ncc(CNCCCCCCCCNCc3cnc4ccccc4c3)cc2c1,-0.67%,-0.08%,0.09%
CN1C(C)(C)CC(NC(=O)c2ccc(-c3nc4cc(Cl)ccc4[nH]3)cc2)CC1(C)C,1.69%,2.24%,2.7%
N=C(N)NCCCCN(Cc1ccccc1)c1ccccc1,3.52%,3.53%,3.86%
CCN(CC)CCOc1ccc(C(O)(C#CC(O)(c2ccc(C)cc2)c2ccc(OCCN(CC)CC)cc2)c2ccc(C)cc2)cc1 (centres undefined),7.79%,8.63%,1.02%
N#Cc1ccc(N(CCNS(=O)(=O)c2cc(Br)c(Cl)s2)Cc2ccccc2C(F)(F)F)cc1C(F)(F)F,3.37%,0.82%,1.55%
Cc1ccc(N2CCN(C(=O)c3cccc(-c4cncc5nc(-c6ccco6)n(C)c45)c3)CC2)nc1,6.13%,5.42%,5.39%
CCCNCc1ccc(-c2ccc(CN(CCOC)C(=O)c3cccc(C#N)c3)cc2)nc1,1.66%,1.45%,3.74%
FC(F)(F)c1ccc2[nH]c(-c3ccc(-c4cccc(CNCCc5ccncc5)c4)s3)nc2c1,0.52%,1.67%,5.33%
CCCC(=O)Nc1ccc(Nc2nc(C)cc(N3CCCC3)n2)cc1,1.82%,4.49%,-0.91%
COc1ccc2nccc([C@@H](O)CN3CCC(NCc4ccc5c(c4)NC(=O)CO5)CC3)c2c1,1.26%,1.94%,1.91%
COc1cc(CCN(C)Cc2ccc(OC)c(OC)c2)ccc1NC(=O)c1cccc2c(O)c3cccc(F)c3nc12,3.49%,1.84%,3.27%
Cc1cc(N2CCOCC2)nc2ccc(NC(=O)c3ccc(Cl)c([N+](=O)[O-])c3)cc12,5.45%,3.08%,2.75%
O=C(/C=C/c1ccc(Cl)c(Cl)c1)NCCCCCN1CCCN(C(=O)Nc2cccc(C(F)(F)F)c2)CC1,3.99%,2.84%,3.62%
CC(=O)N1CCC(C(=O)Nc2ccc(-c3cccc(-c4nc5cccc(C)c5[nH]4)c3)cc2)CC1,2.37%,0.21%,0.44%
COc1c(C(=O)NC2CCN(Cc3ccccc3)C2)cnc2ccccc12 (centres undefined),11.8%,9.19%,8.95%
